Inconclusive results are not listed. Active and inactive are the calls of the source. Calls come from the whole dose curve; as a rule, active = well fitted curve in the direction sought with a large enough effect; inconclusive = small, poorly fitted or top-dose-only effect, or another doubt; inactive = no such curve, though single readings can be large; an effect the other way counts as inactive or inconclusive.
Legend:
[1] = test system: CRL-7250; test: Cytotoxic Profiling of Annotated Libraries Using Quantitative High-Throughput Screening (AID 1296008); conditions: Five cell lines viability, CellTiter-Glo ATP luminescence, 48-72 h; max response: stronger effect = lower value; note: nearly all actives have a fitted effect of over 60% in size; for max response: % is set by controls: 0 for no effect and ±100 for the full control effect
In short: (§1)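 Cells exposed to compounds for 48 or 72 hr at 37 degrees Celsius. Viability read as ATP-coupled luminescence with CellTiter-Glo after 10 min at room temperature.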

[2] = test system: HEK293; test: as above; conditions: Five cell lines viability, CellTiter-Glo ATP luminescence, 48-72 h; max response: stronger effect = lower value
In short: as §1

[3] = test system: HaCat; test: as above; conditions: Five cell lines viability, CellTiter-Glo ATP luminescence, 48-72 h; max response: stronger effect = lower value
In short: as §1

[4] = test system: KB-3-1; test: as above; conditions: Five cell lines viability, CellTiter-Glo ATP luminescence, 48-72 h; max response: stronger effect = lower value
In short: as §1

[5] = test system: NIH3T3; test: as above; conditions: Five cell lines viability, CellTiter-Glo ATP luminescence, 48-72 h; max response: stronger effect = lower value
In short: as §1

[6] = test system: HEK293T; test: qHTS assay to identify novel small-molecules to repurpose for Merkel cell carcinoma treatment (AID 1296009); conditions: MCC and control cell lines, CellTiter-Glo viability, 72 h; series mostly up to 44.8 µM; note: nearly all actives have a fitted effect of over 60% in size
In short: (§2)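 Dose-response viability screen; 72 hr exposure at 37 degree celsius; CellTiter-Glo added, 10 min room temperature, luminescence read; RLUs scaled between no-cell and DMSO wells.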

[7] = test system: NIH3T3; test: as above; conditions: MCC and control cell lines, CellTiter-Glo viability, 72 h; at 44.8 µM (top of the series) unless noted
In short: as §2

[8] = test system: C33A; test: Primary qHTS to identify gynecologic anti-cancer compounds using libraries of approved drugs and bioactive compounds (AID 1345084); conditions: Gynecologic cancer cell panel viability, ATPlite luminescence, 48 h; series mostly up to 57.5 µM; note: % is set by controls: 0 for no effect and ±100 for the full control effect; nearly all actives have a fitted effect of over 55% in size
In short: (§3)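 Cells, 1,000 per well, plated 16 h, then exposed 48 h at 37 C to compounds. Viability by ATPlite luminescence after 15 min at room temperature.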

[9] = test system: CAOV3; test: as above; conditions: Gynecologic cancer cell panel viability, ATPlite luminescence, 48 h; series mostly up to 57.5 µM
In short: as §3

[10] = test system: CASKI; test: as above; conditions: Gynecologic cancer cell panel viability, ATPlite luminescence, 48 h; series mostly up to 57.5 µM
In short: as §3

[11] = test system: Es-2; test: as above; conditions: Gynecologic cancer cell panel viability, ATPlite luminescence, 48 h; series mostly up to 57.5 µM
In short: as §3

[12] = test system: HeLa; test: as above; conditions: Gynecologic cancer cell panel viability, ATPlite luminescence, 48 h; series mostly up to 57.5 µM
In short: as §3

OC1COC(OCC2OC(OCCc3ccccc3)C(O)C(O)C2O)C(O)C1O (configuration not stated)
inactive: outcome [1] | outcome [2] | max response [3] -7.45% | outcome [4] | outcome [5] | Potency [6] | outcome [7] inactive [at 17.4 µM] | Potency [8] | Potency [9] | Potency [10] | Potency [11] | Potency [12]

CC1CCC(=O)CC(O)C(O)CC(=O)O1 (configuration not stated)
inactive: max response [1] -5.97% | outcome [2] | max response [3] 4.62% | max response [4] 5.19% | outcome [5] | Potency [6] | outcome [7] | Potency [8] | Potency [9] | Potency [10] | Potency [11] | Potency [12]

COc1cc(-c2cccc(O)c2)cc2c1OCO2
inactive: max response [1] -4.5% | outcome [2] | max response [3] 0.342% | outcome [4] | outcome [5] | Potency [6] | outcome [7] | Potency [8] | Potency [9] | Potency [10] | Potency [11] | Potency [12]

O=C(/C=C/c1ccccc1)OCC1=CC[C@@H]2C(C(=O)O)=CO[C@@H](O[C@@H]3O[C@H](CO)[C@@H](O)[C@H](O)[C@H]3O)[C@H]12
inactive: outcome [1] | outcome [2] | max response [3] 0.992% | outcome [4] | outcome [5] | Potency [6] | outcome [7] inactive [at 17.4 µM] | Potency [8] | Potency [9] | Potency [10] | Potency [11] | Potency [12]

CN1C(=O)N[C@@H](Cc2c[nH]c3c(Cl)cccc23)C1=O
inactive: max response [1] -3.21% | outcome [2] | max response [3] -0.267% | max response [4] -1.43% | outcome [5] | Potency [6] | outcome [7] | Potency [8] | Potency [9] | Potency [10] | Potency [11] | Potency [12]

CC(/C=C/C1(O)C(C)(C)CC(O)CC1(C)O)OC1OC(CO)C(O)C(O)C1O (configuration not stated)
inactive: outcome [1] | outcome [2] | max response [3] -8.69% | outcome [4] | outcome [5] | Potency [6] | outcome [7] inactive [at 17.4 µM] | Potency [8] | Potency [9] | Potency [10] | Potency [11] | Potency [12]

CO[C@@]12CC3[C@@H]([C@@H](O)[C@@H](OC(C)=O)C4[C@](C)(COC(C)=O)CCC[C@]34C)[C@@H](C)C1=CC(=O)O2 (some centres not stated)
inactive: outcome [1] | outcome [2] | max response [3] 3.42% | outcome [4] | outcome [5] | Potency [6] | outcome [7] inactive [at 17.4 µM] | Potency [8] | Potency [9] | Potency [10] | Potency [11] | Potency [12]

O=C(NCc1ccc(OC(F)(F)F)cc1)C1c2ccccc2C(=O)N1C1CCOCC1 (configuration not stated)
inactive: outcome [1] | outcome [2] | max response [3] -6.26% | outcome [4] | outcome [5] | Potency [6] | outcome [7] | Potency [8] | Potency [9] | Potency [10] | Potency [11] | Potency [12]

COC1CC(OC2CCC3(C)C(=CCC4C3CCC3(C)C(C(C)O)CCC43O)C2)OC(C)C1OC1OC(C)C(OC2OC(COC3OC(COC4OC(CO)C(O)C(O)C4O)C(O)C(O)C3O)C(O)C(O)C2O)C(OC)C1O (configuration not stated)
inactive: max response [1] -10.5% | outcome [2] | max response [3] -1.65% | outcome [4] | outcome [5] | outcome [6] inactive [at 9.27 µM] | outcome [7] inactive [at 9.27 µM] | activity change, negative = cytotoxicity [8] 3.94% [at 11.6 µM] | activity change, negative = cytotoxicity [9] 2.24% [at 11.6 µM] | activity change, negative = cytotoxicity [10] 16.9% [at 11.6 µM] | activity change, negative = cytotoxicity [11] 1.08% [at 11.6 µM] | activity change, negative = cytotoxicity [12] -2.66% [at 11.6 µM]

CC(C)(OC1OC(CO)C(O)C(O)C1O)C1CCC(O)(CO)C2CC(O)C(C)(O)C2C1 (configuration not stated)
inactive: max response [1] -5.53% | outcome [2] | max response [3] 0.555% | max response [4] 2.34% | outcome [5] | Potency [6] | outcome [7] inactive [at 17.4 µM] | Potency [8] | Potency [9] | Potency [10] | Potency [11] | Potency [12]

CCC(=O)N[C@@H]1Cc2ccccc2[C@H](c2ccccc2)C1
inactive: outcome [1] | outcome [2] | max response [3] 0.895% | outcome [4] | outcome [5] | Potency [6] | outcome [7] | Potency [8] | Potency [9] | Potency [10] | Potency [11] | Potency [12]

CCOC(=O)N1CCC(NCCNC(=O)c2ccccc2C)CC1
inactive: max response [1] 3.66% | outcome [2] | max response [3] -7.3% | max response [4] 6.5% | outcome [5] | Potency [6] | outcome [7] | Potency [8] | Potency [9] | Potency [10] | Potency [11] | Potency [12]

COc1cc(CC(COC2OC(CO)C(O)C(O)C2O)c2cc(/C=C/CO)cc(OC)c2O)ccc1O (configuration not stated)
inactive: outcome [1] | outcome [2] | max response [3] 1.49% | max response [4] 1.74% | outcome [5] | Potency [6] | outcome [7] inactive [at 17.4 µM] | Potency [8] | Potency [9] | Potency [10] | Potency [11] | Potency [12]

COC12CC3C(C(C)C1=CC(=O)O2)C(O)C(OC(C)=O)C1C(C)(C)C(OC(C)=O)CCC31C (configuration not stated)
inactive: max response [1] 0.349% | outcome [2] | max response [3] -18.1% | outcome [4] | outcome [5] | Potency [6] | outcome [7] inactive [at 17.4 µM] | Potency [8] | Potency [9] | Potency [10] | Potency [11] | Potency [12]

CC(C)(O)C1CC=C(C(=O)OCC2OC(Oc3c(O)cc(C(=O)O)cc3O)C(O)C(O)C2O)CC1 (configuration not stated)
inactive: max response [1] -4.71% | outcome [2] | max response [3] -2.95% | outcome [4] | outcome [5] | Potency [6] | outcome [7] inactive [at 17.4 µM] | Potency [8] | Potency [9] | Potency [10] | Potency [11] | Potency [12]

C[C@@H]1O[C@@H](O[C@H]2[C@H](OC(=O)[C@]34CCC(C)(C)C[C@H]3C3=CCC5[C@@]6(C)CC[C@H](O[C@@H]7O[C@H](CO[C@@H]8OC[C@H](O)[C@H](O)[C@H]8O)[C@@H](O)[C@H](O)[C@H]7O)C(C)(C)C6CC[C@@]5(C)[C@]3(C)C[C@H]4O)OC[C@@H](O)[C@@H]2O)[C@H](O)[C@H](O)[C@H]1O[C@@H]1OC[C@H](O)[C@H](O[C@@H]2OC[C@@H](O)[C@H](O)[C@H]2O)[C@H]1O (some centres not stated)
inactive: max response [1] -0.806% | outcome [2] | max response [3] -0.578% | outcome [4] | outcome [5] | outcome [6] inactive [at 9.27 µM] | outcome [7] inactive [at 9.27 µM] | activity change, negative = cytotoxicity [8] 2.46% [at 6.55 µM] | activity change, negative = cytotoxicity [9] -15.5% [at 6.55 µM] | activity change, negative = cytotoxicity [10] -13.2% [at 6.55 µM] | activity change, negative = cytotoxicity [11] -2.02% [at 6.55 µM] | activity change, negative = cytotoxicity [12] 18.3% [at 6.55 µM]

— PubChem BioAssay (NCATS)
